# Article PMC11006913
# Where a chain is given by its changes, count along the chain named.
# Assays:
# Assay in all cases: PBM; 200 nM protein, PBS
# Settings in all cases: dsDNA, one strand shown
# [1] = target: SHOX (Homo sapiens, UniProt O15266 103-189)
# [2] = target: HOXC9 (Homo sapiens, UniProt P31274 178-260, K195R)
# [3] = target: HOXC9 (Homo sapiens, UniProt P31274 178-260)
# [4] = target: SHOX (Homo sapiens, UniProt O15266 103-189, R173C)
# [5] = target: HOXC9 (Homo sapiens, UniProt P31274 178-260, R193K)
# [6] = target: HOXC9 (Homo sapiens, UniProt P31274 178-260, R222W)
# [7] = target: HOXB9 (Homo sapiens, UniProt P17482 171-250, T197M)
# [8] = target: HOXB9 (Homo sapiens, UniProt P17482 171-250)
# [9] = target: HOXB9 (Homo sapiens, UniProt P17482 171-250, R186Q)
# [10] = target: NKX3-2 (Homo sapiens, UniProt P78367 192-278, P234S)
# [11] = target: NKX3-2 (Homo sapiens, UniProt P78367 192-278)
# [12] = target: T1, VENTX (Homo sapiens, UniProt O95231 78-163, R121Q)
# T1 sequence: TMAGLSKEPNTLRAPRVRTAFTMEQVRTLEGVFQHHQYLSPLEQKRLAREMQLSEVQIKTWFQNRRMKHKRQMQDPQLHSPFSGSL
# [13] = target: T2, VENTX (Homo sapiens, UniProt O95231 78-163)
# T2 sequence: T1 sequence with Q44R
# [14] = target: T3, VENTX (Homo sapiens, UniProt O95231 78-163, Y115F)
# T3 sequence: T1 sequence with Y38F, Q44R
# [15] = target: MSX2 (Homo sapiens, UniProt P35548 130-214, R199I)
# [16] = target: MSX2 (Homo sapiens, UniProt P35548 130-214)
# [17] = target: MSX2 (Homo sapiens, UniProt P35548 130-214, F161Y)
# [18] = target: ALX4 (Homo sapiens, UniProt Q9H161 200-286)
# [19] = target: ALX4 (Homo sapiens, UniProt Q9H161 200-286, Q225E)
# [20] = target: ALX1 (Homo sapiens, UniProt Q15699 118-204, L144V)
# [21] = target: ALX1 (Homo sapiens, UniProt Q15699 118-204, L144R)
# [22] = target: VAX1 (Homo sapiens, UniProt Q5SQQ9 86-172)
# [23] = target: VAX1 (Homo sapiens, UniProt Q5SQQ9 86-172, T142I)
# [24] = target: ALX1 (Homo sapiens, UniProt Q15699 118-204)
# [25] = target: VAX1 (Homo sapiens, UniProt Q5SQQ9 86-172, K157R)
# [26] = target: HOXA2 (Homo sapiens, UniProt O43364 129-215, R185T)
# [27] = target: HOXA2 (Homo sapiens, UniProt O43364 129-215, R185K)
# [28] = target: HOXA2 (Homo sapiens, UniProt O43364 129-215, Y150S)
# [29] = target: HOXA2 (Homo sapiens, UniProt O43364 129-215)
# HOXA2 (Homo sapiens, UniProt O43364 129-215), sequence (O43364 129-215): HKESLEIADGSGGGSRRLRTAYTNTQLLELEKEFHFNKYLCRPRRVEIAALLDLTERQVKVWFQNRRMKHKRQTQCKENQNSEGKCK
# SHOX (Homo sapiens, UniProt O15266 103-189), sequence (O15266 103-189): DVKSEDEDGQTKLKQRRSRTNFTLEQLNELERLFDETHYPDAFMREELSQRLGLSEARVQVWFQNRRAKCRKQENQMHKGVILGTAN
# SHOX (Homo sapiens, UniProt O15266 103-189, R173C), sequence (O15266 103-189 R173C): as the sequence (O15266 103-189) above, with R71C counted along it
# HOXC9 (Homo sapiens, UniProt P31274 178-260, K195R), sequence (P31274 178-260 K195R): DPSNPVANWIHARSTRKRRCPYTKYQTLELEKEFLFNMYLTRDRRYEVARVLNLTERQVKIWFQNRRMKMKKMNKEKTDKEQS
# HOXC9 (Homo sapiens, UniProt P31274 178-260, R193K), sequence (P31274 178-260 R193K): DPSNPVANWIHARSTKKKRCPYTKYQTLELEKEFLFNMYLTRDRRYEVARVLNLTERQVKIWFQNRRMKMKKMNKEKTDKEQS
# HOXC9 (Homo sapiens, UniProt P31274 178-260), sequence (P31274 178-260): as the sequence (P31274 178-260 R193K) above, with K16R counted along it
# HOXC9 (Homo sapiens, UniProt P31274 178-260, R222W), sequence (P31274 178-260 R222W): as the sequence (P31274 178-260 R193K) above, with K16R, R45W counted along it
# MSX2 (Homo sapiens, UniProt P35548 130-214, R199I), sequence (P35548 130-214 R199I): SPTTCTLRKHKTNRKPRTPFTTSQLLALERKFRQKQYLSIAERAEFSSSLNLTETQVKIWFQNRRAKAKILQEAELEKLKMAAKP
# HOXA2 (Homo sapiens, UniProt O43364 129-215, R185K), sequence (O43364 129-215 R185K): as the sequence (O43364 129-215) above, with R57K counted along it
# ALX1 (Homo sapiens, UniProt Q15699 118-204), sequence (Q15699 118-204): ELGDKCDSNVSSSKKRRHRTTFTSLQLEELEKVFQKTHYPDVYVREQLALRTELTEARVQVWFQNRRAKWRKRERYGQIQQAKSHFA
# HOXA2 (Homo sapiens, UniProt O43364 129-215, Y150S), sequence (O43364 129-215 Y150S): as the sequence (O43364 129-215) above, with Y22S counted along it
# NKX3-2 (Homo sapiens, UniProt P78367 192-278), sequence (P78367 192-278): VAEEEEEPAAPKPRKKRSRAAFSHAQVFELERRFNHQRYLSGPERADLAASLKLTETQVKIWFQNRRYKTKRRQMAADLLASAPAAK
# VAX1 (Homo sapiens, UniProt Q5SQQ9 86-172, K157R), sequence (Q5SQQ9 86-172 K157R): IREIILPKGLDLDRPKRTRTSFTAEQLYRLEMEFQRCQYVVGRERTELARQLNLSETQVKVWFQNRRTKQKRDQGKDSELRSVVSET
# VAX1 (Homo sapiens, UniProt Q5SQQ9 86-172), sequence (Q5SQQ9 86-172): as the sequence (Q5SQQ9 86-172 K157R) above, with R72K counted along it
# HOXB9 (Homo sapiens, UniProt P17482 171-250, T197M), sequence (P17482 171-250 T197M): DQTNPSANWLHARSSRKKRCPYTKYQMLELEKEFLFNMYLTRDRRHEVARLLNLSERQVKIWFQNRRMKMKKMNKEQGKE
# HOXB9 (Homo sapiens, UniProt P17482 171-250, R186Q), sequence (P17482 171-250 R186Q): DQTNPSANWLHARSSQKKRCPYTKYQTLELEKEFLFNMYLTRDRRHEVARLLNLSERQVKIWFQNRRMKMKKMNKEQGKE
# MSX2 (Homo sapiens, UniProt P35548 130-214, F161Y), sequence (P35548 130-214 F161Y): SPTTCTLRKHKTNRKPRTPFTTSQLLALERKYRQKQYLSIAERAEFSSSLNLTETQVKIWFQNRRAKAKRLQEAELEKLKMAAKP
# NKX3-2 (Homo sapiens, UniProt P78367 192-278, P234S), sequence (P78367 192-278 P234S): as the sequence (P78367 192-278) above, with P43S counted along it
# HOXA2 (Homo sapiens, UniProt O43364 129-215, R185T), sequence (O43364 129-215 R185T): as the sequence (O43364 129-215) above, with R57T counted along it
# ALX4 (Homo sapiens, UniProt Q9H161 200-286), sequence (Q9H161 200-286): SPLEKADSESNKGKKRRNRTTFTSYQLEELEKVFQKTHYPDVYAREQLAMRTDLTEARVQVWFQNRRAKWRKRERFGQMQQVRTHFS
# HOXB9 (Homo sapiens, UniProt P17482 171-250), sequence (P17482 171-250): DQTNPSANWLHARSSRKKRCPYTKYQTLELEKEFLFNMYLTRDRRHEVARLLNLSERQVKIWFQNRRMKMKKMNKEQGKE
# ALX1 (Homo sapiens, UniProt Q15699 118-204, L144R), sequence (Q15699 118-204 L144R): as the sequence (Q15699 118-204) above, with L27R counted along it
# VAX1 (Homo sapiens, UniProt Q5SQQ9 86-172, T142I), sequence (Q5SQQ9 86-172 T142I): as the sequence (Q5SQQ9 86-172 K157R) above, with T57I, R72K counted along it
# ALX1 (Homo sapiens, UniProt Q15699 118-204, L144V), sequence (Q15699 118-204 L144V): as the sequence (Q15699 118-204) above, with L27V counted along it
# ALX4 (Homo sapiens, UniProt Q9H161 200-286, Q225E), sequence (Q9H161 200-286 Q225E): as the sequence (Q9H161 200-286) above, with Q26E counted along it
# MSX2 (Homo sapiens, UniProt P35548 130-214), sequence (P35548 130-214): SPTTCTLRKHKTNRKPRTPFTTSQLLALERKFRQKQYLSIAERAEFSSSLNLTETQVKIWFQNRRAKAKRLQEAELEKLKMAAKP
sequence,measurement,setting,value
CGCAGTGC,binding signal,[1],"7.16 upbm affinity estimate (log intensity, higher = more binding, comparable within an allelic series)"
same,binding signal,[2],"9.74 upbm affinity estimate (log intensity, higher = more binding, comparable within an allelic series)"
same,binding signal,[3],"9.67 upbm affinity estimate (log intensity, higher = more binding, comparable within an allelic series)"
same,binding signal,[4],"7.23 upbm affinity estimate (log intensity, higher = more binding, comparable within an allelic series)"
same,binding signal,[5],"9.78 upbm affinity estimate (log intensity, higher = more binding, comparable within an allelic series)"
same,binding signal,[6],"9.73 upbm affinity estimate (log intensity, higher = more binding, comparable within an allelic series)"
GCCGGGCA,binding signal,[1],"7.25 upbm affinity estimate (log intensity, higher = more binding, comparable within an allelic series)"
same,binding signal,[7],"8.48 upbm affinity estimate (log intensity, higher = more binding, comparable within an allelic series)"
same,binding signal,[8],"8.45 upbm affinity estimate (log intensity, higher = more binding, comparable within an allelic series)"
same,binding signal,[4],"7.18 upbm affinity estimate (log intensity, higher = more binding, comparable within an allelic series)"
same,binding signal,[9],"8.59 upbm affinity estimate (log intensity, higher = more binding, comparable within an allelic series)"
same,binding signal,[10],"10.6 upbm affinity estimate (log intensity, higher = more binding, comparable within an allelic series)"
same,binding signal,[11],"10.6 upbm affinity estimate (log intensity, higher = more binding, comparable within an allelic series)"
CGTGAGAG,binding signal,[1],"7.22 upbm affinity estimate (log intensity, higher = more binding, comparable within an allelic series)"
same,binding signal,[12],"8.23 upbm affinity estimate (log intensity, higher = more binding, comparable within an allelic series)"
same,binding signal,[2],"9.74 upbm affinity estimate (log intensity, higher = more binding, comparable within an allelic series)"
same,binding signal,[13],"8.19 upbm affinity estimate (log intensity, higher = more binding, comparable within an allelic series)"
same,binding signal,[14],"8.23 upbm affinity estimate (log intensity, higher = more binding, comparable within an allelic series)"
same,binding signal,[3],"9.82 upbm affinity estimate (log intensity, higher = more binding, comparable within an allelic series)"
same,binding signal,[4],"7.25 upbm affinity estimate (log intensity, higher = more binding, comparable within an allelic series)"
same,binding signal,[5],"9.77 upbm affinity estimate (log intensity, higher = more binding, comparable within an allelic series)"
same,binding signal,[6],"9.81 upbm affinity estimate (log intensity, higher = more binding, comparable within an allelic series)"
CTATCATC,binding signal,[1],"8.16 upbm affinity estimate (log intensity, higher = more binding, comparable within an allelic series)"
GCGCCAGC,binding signal,[1],"7.13 upbm affinity estimate (log intensity, higher = more binding, comparable within an allelic series)"
same,binding signal,[15],"9.22 upbm affinity estimate (log intensity, higher = more binding, comparable within an allelic series)"
same,binding signal,[4],"6.97 upbm affinity estimate (log intensity, higher = more binding, comparable within an allelic series)"
same,binding signal,[16],"9.48 upbm affinity estimate (log intensity, higher = more binding, comparable within an allelic series)"
same,binding signal,[17],"9.39 upbm affinity estimate (log intensity, higher = more binding, comparable within an allelic series)"
CCACCCGG,binding signal,[1],"7.19 upbm affinity estimate (log intensity, higher = more binding, comparable within an allelic series)"
same,binding signal,[18],"8.21 upbm affinity estimate (log intensity, higher = more binding, comparable within an allelic series)"
same,binding signal,[19],"8.29 upbm affinity estimate (log intensity, higher = more binding, comparable within an allelic series)"
same,binding signal,[20],"6.62 upbm affinity estimate (log intensity, higher = more binding, comparable within an allelic series)"
same,binding signal,[4],"7.17 upbm affinity estimate (log intensity, higher = more binding, comparable within an allelic series)"
same,binding signal,[21],"6.65 upbm affinity estimate (log intensity, higher = more binding, comparable within an allelic series)"
same,binding signal,[22],"7.3 upbm affinity estimate (log intensity, higher = more binding, comparable within an allelic series)"
same,binding signal,[23],"7 upbm affinity estimate (log intensity, higher = more binding, comparable within an allelic series)"
same,binding signal,[24],"6.35 upbm affinity estimate (log intensity, higher = more binding, comparable within an allelic series)"
same,binding signal,[25],"7.13 upbm affinity estimate (log intensity, higher = more binding, comparable within an allelic series)"
CCTTGCCC,binding signal,[1],"7.09 upbm affinity estimate (log intensity, higher = more binding, comparable within an allelic series)"
same,binding signal,[26],"7.28 upbm affinity estimate (log intensity, higher = more binding, comparable within an allelic series)"
same,binding signal,[4],"7.14 upbm affinity estimate (log intensity, higher = more binding, comparable within an allelic series)"
same,binding signal,[27],"10.4 upbm affinity estimate (log intensity, higher = more binding, comparable within an allelic series)"
same,binding signal,[28],"10.4 upbm affinity estimate (log intensity, higher = more binding, comparable within an allelic series)"
same,binding signal,[29],"7.27 upbm affinity estimate (log intensity, higher = more binding, comparable within an allelic series)"
